# Results: paper PMC12431657, “Discovery and mechanistic insights of dibenzoylmethane as a broad spectrum inhibitor of coronavirus” (PLOS Pathogens, 2025)
# Counter-ions that a name gives are not always drawn. Like-named read-outs stand apart in the source and are kept apart here. About 95 (3%) of roughly 3,300 compounds showed an effect of 50% or more. This is one part of a sample in which strong results are shown more often than they occur.
# Tested on: HCoV-229E
# Parameters: species or system Huh-7; HTS, protection from HCoV-229E induced cell death, luminescent cell viability (CellCounting-Lite 2.0), inhibition rate
# Details: 24 h post infection, 1 h compound pre-incubation, 10 µM, inhibitor
SMILES,229E Inhibition rate,"229E Inhibition rate (229E Inhibition rate, 24 h)"
COc1ccc(C(=O)O)cc1O [Isovanillic acid],0%,–
O=C(O)/C=C/c1ccccc1 [Cinnamic acid],–,21%
CCCCCCC[C@H](O)CC(=O)CCc1ccc(O)c(OC)c1 [8-Gingerol],13.3%,–
COc1cc([C@@H]2OC[C@@H]3[C@H]2CO[C@H]3c2cc(OC)c(O)c(OC)c2)cc(OC)c1O [(-)-Syringaresinol],16.7%,–
COc1ccc(C(C)=O)cc1O [3-Hydroxy-4-methoxyacetophenone],50.5%,–
O=C1/C(=C/c2ccc(O)c(O)c2)COc2cc(O)ccc21 [Sappanone A],15.6%,–
COc1cc(C(=O)O)ccc1O [Vanillic acid],50%,–
CC1(C)CC[C@]2(C(=O)O[C@@H]3O[C@H](CO[C@@H]4O[C@H](CO)[C@@H](O)[C@H](O)[C@H]4O)[C@@H](O)[C@H](O)[C@H]3O)CC[C@]3(C)C(=CC[C@@H]4[C@@]5(C)CC[C@H](O[C@@H]6OC[C@H](O)[C@H](O)[C@H]6O)[C@@](C)(CO)[C@@H]5CC[C@]43C)[C@@H]2C1 [Asperosaponin VI],56.6%,–
C[C@@H]1CC[C@]2(C(=O)O[C@@H]3O[C@H](CO)[C@@H](O)[C@H](O)[C@H]3O)CC[C@]3(C)C(=CC[C@@H]4[C@@]5(C)C[C@@H](O)[C@H](O)[C@@](C)(CO)[C@@H]5CC[C@]43C)[C@@H]2[C@]1(C)O [Niga-ichigoside F1],20.4%,–
CC(C)=CCC/C(C)=C/C=O [Citral],47.4%,–
O=C(O)Cc1ccccc1O [2-Hydroxyphenylacetic acid],12.4%,–
COc1cc(/C=C/C(=O)NCC(O)c2ccc(O)cc2)ccc1O (stereo not drawn) [N-Feruloyloctopamine],7.9%,–
C=C(C)[C@H](CC=C(C)C)Cc1c(O)cc(O)c2c1O[C@H](c1ccc(O)cc1O)CC2=O [sophoraflavanone G],75.7%,–
C=C(C)[C@H](CC=C(C)C)Cc1c(O)cc(OC)c2c1O[C@H](c1ccc(O)cc1OC)CC2=O [(2S)-2'-Methoxykurarinone],62.1%,–
CC1(C)CCC[C@]2(C)[C@@H](C=O)C(C=O)=CC[C@@H]12 [Polygodial],16.5%,–
C[C@@H]1CC[C@]2(C(=O)O[C@@H]3O[C@H](CO)[C@@H](O)[C@H](O)[C@H]3O)CC[C@]3(C)C(=CC[C@@H]4[C@@]5(C)CC[C@H](O)[C@](C)(C(=O)O)[C@@H]5CC[C@]43C)[C@@H]2[C@]1(C)O [Ilexsaponin A],58.5%,–
O=C(/C=C/c1ccc(O)c(O)c1)O[C@@H]1CC(C(=O)O)=C[C@@H](O)[C@H]1O [5-O-Caffeoylshikimic acid],12%,–
CCC/C=C1\OC(=O)C2=C1CC[C@H]1[C@H]3C=C4C(=O)O/C(=C\CCC)[C@@]4(CC3)[C@@H]21 [Levistolide A],60.4%,–
CC/C=C/CC1C(=O)CCC1CC(=O)OC (stereo not drawn) [Methyl 2-(3-oxo-2-(pent-2-en-1-yl)cyclopentyl)acetate],22%,–

SMILES,229E Inhibition rate,"229E Inhibition rate (229E Inhibition rate, 24 h)"
COc1cc(C(C)=O)ccc1O [Apocynin],5.3%,–
CC1=C\[C@@H](O)CC(=O)Cc2nc(co2)C(=O)N2CCC=C2C(=O)O[C@H](C(C)C)[C@H](C)/C=C/C(=O)NC\C=C\1 [Virginiamycin M1],36.6%,–
O=Cc1cccs1 [2-Thiophenecarboxaldehyde],6.5%,–
COc1ccc(/C=C/c2cc(OC)cc(=O)o2)cc1 [Yangonin],44%,–
Nc1ccccc1S(=O)(=O)O [2-Aminobenzenesulfonic acid],0%,–
COc1cc2c(cc1O)CCN1Cc3c(ccc(OC)c3OC)C[C@@H]21 [Corypalmine],8.4%,–
OCc1ccccc1O [Salicyl alcohol],51.5%,–
Oc1ccc([C@H]2COc3cc(O)ccc3C2)cc1 [(-)-(S)-Equol],8.5%,–
O=C(/C=C/c1ccc(O)cc1)c1ccc(O[C@@H]2O[C@H](CO)[C@@H](O)[C@H](O)[C@H]2O)cc1O [Neoisoliquiritin],24.9%,–
CCCCCCCCC[C@H](O)CC(=O)CCc1ccc(O)c(OC)c1 [10-Gingerol],32.3%,–
COc1cc(-c2coc3cc(O)c(OC)c(O)c3c2=O)cc(O)c1OC [Irigenin],11.4%,–
CCCCCCCCCCCCCCCCC(=O)OC [Methyl heptadecanoate],20.9%,–
NCc1ccccc1O [o-Hydroxybenzylamine],9.2%,–
CC(C)(O)CC[C@@H](O)[C@](C)(O)[C@H]1CC=C2C3=C(CC[C@@]21C)[C@@]1(C)C[C@H](O)[C@H](O)C[C@H]1C(=O)C3 [Podecdysone B],11.2%,–
CC1(C)CCC[C@]2(C)[C@H]3CCO[C@]3(C)CC[C@@H]12 [Ambroxide],53.4%,–
CC1(C)Oc2cc3oc(-c4cc(O)cc(O[C@@H]5OC[C@@H](O)[C@H](O)[C@H]5O)c4)cc3cc2CC1O (stereo partly drawn) [Mulberroside C],0%,–
C[C@@H]1O[C@@H](O[C@H]2[C@H](Oc3cc(O)c4c(=O)cc(-c5ccc(O)cc5)oc4c3)O[C@H](CO[C@@H]3O[C@H](CO)[C@@H](O)[C@H](O)[C@H]3O)[C@@H](O)[C@@H]2O)[C@H](O)[C@H](O)[C@H]1O [Apigenin-7-O-(2G-rhamnosyl)gentiobioside],22.2%,–
C=C[C@](C)(O)CC[C@H]1C(=C)CC[C@H]2C(C)(C)CCC[C@]12C [Manool],42.5%,–
CO[C@H]([C@H](C)[C@H]1O[C@@]2(CC[C@@](C)([C@H]3CC[C@@](C)([C@@H]4O[C@@H]([C@H]5O[C@@](O)(CO)[C@H](C)C[C@@H]5C)C[C@@H]4C)O3)O2)C[C@H](O)[C@H]1C)[C@H](C)C(=O)O [Monensin B],55.3%,–

SMILES,229E Inhibition rate,"229E Inhibition rate (229E Inhibition rate, 24 h)"
C=C1[C@H]2C[C@H]2[C@]2(C)Cc3occ(C)c3[C@H](O)[C@@H]12 [Lindenenol],28.5%,–
C[C@H](CC[C@@H](O)C(C)(C)O)[C@H]1CC[C@@]2(C)[C@@H]3CC=C4[C@@H](CC[C@H](O[C@@H]5O[C@H](CO[C@@H]6O[C@H](CO)[C@@H](O)[C@H](O)[C@H]6O)[C@@H](O)[C@H](O)[C@H]5O)C4(C)C)[C@]3(C)[C@H](O)C[C@]12C [Mogroside II-A2],10%,–
C/C=C1\C(=O)C[C@H]2[C@@H]3CCC4=CC(=O)CC[C@]4(C)[C@H]3CC[C@]12C [(Z)-Guggulsterone],–,6.7%
O=C1C=CCO1 [2(5H)-Furanone],8.7%,–
CC(=O)OC[C@H]1O[C@@H](O[C@@H]2[C@@H](O)[C@H](O[C@@H]3[C@H](O)C(C)(C)C[C@H]4C5=CC[C@@H]6[C@@]7(C)CC[C@H](O[C@@H]8O[C@H](C(=O)O)[C@@H](O)[C@H](O)[C@H]8O[C@@H]8O[C@H](CO)[C@H](O)[C@H](O)[C@H]8O[C@@H]8O[C@H](CO)[C@@H](O)[C@H](O)[C@H]8O)[C@](C)(CO)[C@@H]7CC[C@@]6(C)[C@]5(C)CC[C@@]34C)OC[C@@H]2O)[C@H](OC(C)=O)[C@@H](OC(C)=O)[C@@H]1OC(C)=O [Soyasaponin Ab],46.7%,–
CCCCCC1C(=O)CCC1CC(=O)OC (stereo not drawn) [Methyl dihydrojasmonate],54.7%,–
O=C(O)C(O)Cc1cc2ccccc2[nH]1 (stereo not drawn) [Indolelactic acid],16.7%,–
COc1ccc(-c2cc(=O)c3c(O)cc(O)c(-c4cc(-c5cc(=O)c6c(O)cc(O)cc6o5)ccc4OC)c3o2)cc1 [Isoginkgetin],6.1%,–
O=C(O)C(O)Cc1ccccc1 (racemic) [DL-3-Phenyllactic acid],22.4%,–
COc1cc([C@@H]2c3cc4c(cc3[C@@H]3OC[C@H]2[C@@H]3CO)OCO4)cc(OC)c1OC [Neoanhydropodophyllol],9.1%,–
C[C@@H]1O[C@@H](O[C@H]2[C@H](O)[C@@H](O)[C@H](OC[C@H]3O[C@@H](OC(=O)[C@]45CCC(C)(C)C[C@H]4C4=CC[C@@H]6[C@@]7(C)CC[C@H](O[C@@H]8OC[C@H](O)[C@H](O)[C@H]8O)[C@@](C)(CO)[C@@H]7CC[C@@]6(C)[C@]4(C)CC5)[C@H](O)[C@@H](O)[C@@H]3O)O[C@@H]2CO)[C@H](O)[C@H](O)[C@H]1O [Hederacoside D],–,40.4%
C[C@H](CC[C@@H](O[C@@H]1O[C@H](CO[C@@H]2O[C@H](CO)[C@@H](O)[C@H](O)[C@H]2O)[C@@H](O)[C@H](O)[C@H]1O[C@@H]1O[C@H](CO)[C@@H](O)[C@H](O)[C@H]1O)C(C)(C)O)[C@H]1CC[C@@]2(C)[C@@H]3CC=C4[C@@H](CC[C@H](O[C@@H]5O[C@H](CO[C@@H]6O[C@H](CO)[C@@H](O)[C@H](O)[C@H]6O)[C@@H](O)[C@H](O)[C@H]5O)C4(C)C)[C@]3(C)C(=O)C[C@]12C [11-oxo-mogroside V],0%,–
CC(=O)OC/C1=C/C[C@H]2[C@@H](/C=C(\C)C(=O)[C@@]3(OC(C)=O)C[C@H](C)[C@H](OC(=O)c4ccccc4)[C@@H]3[C@H]1OC(C)=O)C2(C)C [Euphorbia factor L7b],41.1%,–
COc1ccc2cc3[n+](cc2c1OC)CCc1cc2c(cc1-3)OCO2 [Berberine (chloride hydrate)],–,34%
O=c1ccc2cc(O)c(O)cc2o1 [Esculetin],35.1%,–
COc1cc(-c2coc3cc4c(c(OC)c3c2=O)OCO4)cc(OC)c1OC [Irisflorentin],11.3%,–
COc1ccc(C2COc3cc(O[C@@H]4O[C@H](CO)[C@@H](O)[C@H](O)[C@H]4O)ccc3C2)c(O)c1OC (stereo partly drawn) [Isomucronulatol 7-O-glucoside],13%,–
CC[C@@]1([C@H]2O[C@H]([C@H]3O[C@@](O)(CO)[C@H](C)C[C@@H]3C)C[C@H]2C)CC[C@H]([C@@]2(C)CC[C@]3(C[C@H](O)[C@@H](C)[C@@H]([C@H](C)[C@H](OC)[C@@H](C)C(=O)O)O3)O2)O1 [Monensin sodium salt],24.5%,–
CCC/C=C1\OC(=O)C2=C1CC[C@@H](O)[C@H]2O [Senkyunolide H],47.8%,–
